In the library only some 5.8% were active in any assay of this set; here they are far more common.
MCF10A rereplic: DNA re-replication induction in MCF 10a cells; Potency, µM (series often up to 46.1 µM), without a hit: top-dose activity, positive = re-replication, most hits filed as activators; hit rate 2.9% among 350,000; MCF 10A DNA re-replication, Hoechst nuclear intensity, 48 h; also: % of control where 0% means no effect; nearly all actives have a fitted effect of over 50% in size
12-LOX inh: ALOX12 (human) lipoxygenase inhibition; hit rate 1.1% among 580,000; purified 12hLO, xylenol orange hydroperoxide absorbance; Potency, µM (doses to about 108 µM), for the others: at the top dose activity change, negative = inhibition, actives largely listed as inhibitors; also: % is scaled to controls: 0 for no effect and ±100 for the full control effect
Target sequence (P18054 whole entry, looked up): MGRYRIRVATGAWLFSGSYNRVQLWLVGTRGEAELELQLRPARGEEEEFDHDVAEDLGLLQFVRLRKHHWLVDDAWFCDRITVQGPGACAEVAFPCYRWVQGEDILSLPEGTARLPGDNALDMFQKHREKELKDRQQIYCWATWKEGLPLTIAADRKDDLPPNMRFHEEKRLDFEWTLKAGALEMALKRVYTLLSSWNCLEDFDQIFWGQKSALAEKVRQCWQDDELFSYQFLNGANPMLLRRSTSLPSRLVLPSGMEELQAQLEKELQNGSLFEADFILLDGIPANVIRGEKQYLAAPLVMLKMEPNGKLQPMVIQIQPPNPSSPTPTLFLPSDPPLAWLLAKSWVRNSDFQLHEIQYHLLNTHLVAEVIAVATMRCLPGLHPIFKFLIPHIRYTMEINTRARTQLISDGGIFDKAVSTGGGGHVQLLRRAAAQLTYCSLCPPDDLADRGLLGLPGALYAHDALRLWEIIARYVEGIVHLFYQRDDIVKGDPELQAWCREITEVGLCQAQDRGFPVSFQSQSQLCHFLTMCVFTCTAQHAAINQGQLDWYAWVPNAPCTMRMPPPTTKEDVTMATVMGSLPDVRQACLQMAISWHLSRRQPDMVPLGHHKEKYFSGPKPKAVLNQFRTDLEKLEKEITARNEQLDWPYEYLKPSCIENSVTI
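Purified human 12hLO (150 nM final) in 25 mM Hepes, 0.01% Triton X-100, pH 7.0 was preincubated 15 min at room temperature with compound. Then 40 uM arachidonic acid was added, 30 min. Hydroperoxide was read by Fe-XO absorbance ratio 573/405 nm.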
SW480 rereplic: inducers of DNA re-replication in SW480 colon cancer cells; SW480 DNA re-replication, Hoechst DNA content imaging, 48 h; Potency, µM (series often up to 46.1 µM), for inactives: at the highest dose re-replication activation, usual class: activators; hit rate 1.8% among 340,000; also: % of control where 0% means no effect; nearly all actives have a fitted effect of over 55% in size
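Treated cells incubate 48 hr (37 C, 5% CO2), are stained 40 min with Hoechst, and nuclear fluorescence is enumerated; a rise in nuclei with high DNA signal marks re-replication.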
PINK1 modulator: PINK1 expression modulation. PINK1 immunofluorescence, high-content cytometry, 24 h. Potency, µM (top dose mostly 76.6 µM), inactives show top-dose activation (PINK1 increase), actives largely listed as activators. hit rate 0.2% among 410,000; active = well fitted activation curve with a large enough effect; inconclusive = small, poorly fitted or top-dose-only effect; cell line not stated here; also: % of control where 0% means no effect; nearly all actives have a fitted effect of over 65% in size
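Compound titrations (5 concentrations, 24 h) on a stable cell line; DMSO and CCCP controls. Endpoint: fixed-cell PINK1 immunofluorescence with mitochondrial, cell and nuclear markers, scanned by microplate cytometer.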
KB-3-1 cytotox: kills parental KB-3-1 adenocarcinoma cells. KB-3-1 viability, CellTiter-Glo ATP luminescence, 72 h. Potency, µM (top dose mostly 46.1 µM), actives largely listed as cytotoxic. hit rate 1.4% among 400,000; also: % is scaled to controls: 0 for no effect and ±100 for the full control effect; nearly all actives have a fitted effect of over 60% in size
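KB-3-1 cells, DMEM (no phenol red) + 10% FBS; compound by pin transfer, 72 h, 37 °C. Readout: CellTiter-Glo luminescence after 10 min. Data normalized, curve-fitted.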
KB-V1 MDR tox: KB-V1 MDR subline cytotoxicity. KB-V1 MDR cells viability, CellTiter-Glo, 72 h. Potency, µM (doses to about 46.1 µM), usual class: cytotoxic. hit rate 3.4% among 400,000. AID 1347076; also: % is scaled to controls: 0 for no effect and ±100 for the full control effect; nearly all actives have a fitted effect of over 60% in size
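Cytotoxicity via CellTiter-Glo luminescence after 72 h compound exposure at 37 degrees C. Cells: drug-selected KB-V1 line, DMEM phenol-red free plus 10% FBS. Compounds tested at multiple concentrations; normalized data fitted to concentration-effect curves.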
* = called active by the depositor; i = inactive; ? = inconclusive; / = no result given; [ ] = dose if it differs, or a comment. Unless noted, calls follow the shape of the dose curve; as a rule, active = well fitted curve in the direction sought with a large enough effect; inconclusive = small, poorly fitted or top-dose-only effect, or another doubt; inactive = no such curve, though single readings can be large; an effect the other way counts as inactive or inconclusive. Potency is read from the fitted curve at half-maximal effect.

SMILES | MCF10A rereplic | 12-LOX inh | SW480 rereplic | PINK1 modulator | KB-3-1 cytotox | KB-V1 MDR tox
CC1=C(C(=O)OC2CCCCCCC2)C(c2cc3c(cc2Br)OCO3)CC(=O)N1 (centres undefined) | 5.8µM* | -22% | ? | 0% | ? | i
CCCN(CCC)c1ccc(/C=C/c2sc3ccccc3[n+]2CCCCI)cc1 | / | / | / | 14µM* | i | i
COC(=O)Cc1cc(=O)n2[nH]cnc2n1 | 6% | 6.3µM* | -2%[9.22 µM] | -1% | i | i
CN(Cc1cc(C[C@@H]2C[C@H](NCc3cccnc3)C2(C)C)no1)c1ccccc1 | / | 19%[176 µM] | / | / | / | /
COc1cc(/C=C(\C#N)C(=O)NCC2CCCO2)ccc1O (centres undefined) | -12% | -13% | -6% | 2% | i | ?
FC(F)(F)c1cccc(NC(=S)Nc2ccc(Cl)c(Cl)c2)c1 | ? | 0% | ? | ? | ? | i
O=C(COc1ccc(Cl)cc1)Nc1ccc(N2CCN(C(=O)c3ccco3)CC2)cc1 | ? | 1%[57.4 µM] | 14% | 2%[38.3 µM] | ? | 13µM*
CN1CCC2(C1)CN(Cc1ccccc1)c1ccc(C(=O)NCc3cccs3)cc12 (centres undefined) | / | -8%[176 µM] | / | / | / | /
COc1ccc(CCn2c(=N)c(S(=O)(=O)c3ccc(Cl)cc3)cc3c(=O)n4ccccc4nc32)cc1 | 19% | 1% | ? | ? | i | i
CCN(c1ccccc1)S(=O)(=O)c1ccc(C(=O)NC2CC(C)(C)NC(C)(C)C2)cc1 | / | 69% | / | / | / | /
CC1(C)Cc2sc3c(=O)n(CC(=O)c4ccc(Br)cc4)cnc3c2CO1 | / | 0% | / | / | / | /
Cn1ncc2c(N3CCN(S(N)(=O)=O)CC3)nc(C3CCCC3)nc21 | / | 11% | / | / | / | /
Cc1noc(C)c1S(=O)(=O)N1C[C@@H](Oc2ccccc2)C[C@H]1C(=O)N1CCCC1 | / | -2% | / | / | / | /
COc1ccccc1NC(=O)c1csc2c1CCCC2 | 24% | ? | 15% | 3%[38.3 µM] | i | 16µM*
Cc1ccc(C(=O)/C=C/c2ccc(F)cc2)o1 | ? | -2% | ? | 5% | i | i
COc1cc(NC(=O)c2ccc(N3C(=O)C(C)(C)CS3(=O)=O)cc2)cc(OC)c1OC | / | 8% | / | / | / | /
Cc1ccc(C(C[N+](=O)[O-])Sc2ccc(N)cc2)cc1 (centres undefined) | 7.3µM* | -24% | ? | -2% | i | ?
C[N+](C)(C)CC(=O)N/N=C/c1c2ccccc2cc2ccccc12 | 18µM* | ? | 30% | 0% | i | ?
CC(C)C(C)(C#N)NC(=O)CN(C)CC1CCCCC1 (centres undefined) | / | -8% | / | / | / | /
C=CC[n+]1c(-c2ccc(C)cc2)csc1Nc1c(C)n(C)n(-c2ccccc2)c1=O | 7% | 28µM* | -4% | 0% | ? | ?
CCc1noc(C)c1C(=O)Nc1nc(-c2ccc(OC)cc2)cs1 | 25% | -17% | 18µM* | ? | i | i
COC(=O)C1=C(C)N(Cc2ccccc2)C(=S)N[C@H]1c1ccc(Br)cc1 | -1% | 45µM* | ? | 1% | ? | i
CCOc1ccc(C(=O)N2CCN(c3cc(-c4ccc(Cl)cc4)[nH]n3)CC2)cc1OCC | / | -3% | / | / | / | /
CCC12CCCN3CCc4c(n(c5ccccc45)C(O)(C(=O)OC)C1)C32 (centres undefined) | 1% | 26% | -18% | 1% | i | i
COc1ccc(-c2nc3c(c(=O)[nH]2)CCN(C(=O)c2ccc(OC)nc2)C3)cc1 | / | 27% | / | / | / | /
SMILES | MCF10A rereplic | 12-LOX inh | SW480 rereplic | PINK1 modulator | KB-3-1 cytotox | KB-V1 MDR tox
N#Cc1ccc(Oc2ccc(C(=O)OCC(=O)c3ccc(Cl)cc3)cc2)cc1C#N | / | 3% | / | / | / | /
O=C1OCC2=C1C(c1ccc3c(c1)OCO3)c1cc3c(cc1O2)OCO3 (centres undefined) | 8.2µM* | 0% | 4.6µM* | 14% | 3.3µM* | 1.5µM*
NNC(=O)c1[nH]c2ccccc2c1-c1ccccc1 | ? | 0% | 9.2µM* | 6% | ? | i
CC(=O)NC(c1cccc([N+](=O)[O-])c1)c1ccc2cccnc2c1O (centres undefined) | 15µM* | 11% | ? | 3% | 3.7µM* | ?
O=C(CN1CCC(C(=O)c2ccc3c(c2)OCCO3)CC1)Nc1ccccc1F | 12% | 12% | ? | -1% | i | i
Cc1cc(N2CCN(c3ccc([N+](=O)[O-])c4cccnc34)CC2)c2ccccc2n1 | ? | / | 9% | ? | 16µM* | ?
Cc1ccc(/C=C(\NC(=O)c2ccc(C)cc2)c2nc(=S)[nH][nH]2)cc1 | ? | 20µM* | -1% | -4% | ? | i
CCC(=O)Nc1ccc(-c2csc(NCCOC)n2)cc1 | / | 14µM* | / | / | / | /
Cc1ccc2nc(N3CCN(C(=O)CCCC(=O)O)CC3)nc(-c3ccccc3)c2c1 | ? | ? | 3% | -1% | i | i
COc1ccc(/C=C/c2sc3ccccc3[n+]2CCCCI)cc1OC | / | / | / | 0% | ? | ?
CCOc1cc(/C=C2\N=C(C)OC2=O)cc(Br)c1OCCc1ccccc1 | -4% | ? | -5% | 2%[38.3 µM] | ? | i
Cc1ccccc1NS(=O)(=O)c1cc(C(=O)Nc2cccc([N+](=O)[O-])c2)ccc1C | ? | -6% | -1% | ? | ? | 12µM*
CC(C)N1C(=O)C2(CCCC2)C1C(=O)NCCCN1CCc2ccccc2C1 (centres undefined) | / | 20% | / | / | / | /
Cc1cc(C)c(C(=O)COC(=O)c2cccc(C)c2C)cc1C | / | -10% | / | / | / | /
COc1ccccc1-c1ccc(=O)n(Cc2ccccc2F)n1 | / | -5% | / | / | / | /
CCOc1ccc(N(CC(=O)Nc2ccccc2OC)S(=O)(=O)c2ccccc2)cc1 | ? | 3% | 2.3µM* | 8% | 4.6µM* | 1µM*
CCOc1ccc(CCNC(=O)c2cccc(S(=O)(=O)N3CCCCC3)c2)cc1OCC | ? | 12% | 7% | 0% | ? | 6.5µM*
Cn1c(SCC(=O)NCc2ccccc2)nc2ccccc21 | 14% | -23% | -4% | 2% | i | 15µM*
CCOC(=O)c1oc2c(c1C)C(=O)CSC2 | / | 10% | / | / | / | /
O=C1NN(c2ccccc2)C(=O)/C1=C/c1ccc(Sc2ccc(Cl)cc2)o1 | 4.6µM* | 16µM* | 29% | 0% | i | i

Source: PubChem
